Hits are enriched below; roughly 6% of the tested compounds scored in any of these assays.
Tau fluor counter = Counterscreen qHTS for Inhibitors of Tau Fibril Formation, Fluorescence Polarization | 0.93% of 280,000 active | AID 1463, 2008 | tau K18 P301L Alexa594 fluorescence, heparin fibrillization | Potency, µM (top dose mostly 57.7 µM), inactives show top-dose activity change, negative = decrease; note: nearly all actives have a fitted effect of over 55% in size
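Human K18 P301L tau (15 uM unlabeled plus 0.24 uM Alexa 594-labeled, final) in 100 mM sodium acetate pH 7 was mixed with compound and 20 uM heparin and incubated 6 hr at 37 C.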
Tau ThT inhib = qHTS for Inhibitors of Tau Fibril Formation, Thioflavin T Binding. Microtubule-associated protein tau (Homo sapiens), P10636. recombinant tau K18 P301L (four-repeat tau fragment), heparin-induced fibrillization, ThT fluorescence. 2.1% of 270,000 active. Potency, µM (top dose mostly 57.4 µM), for inactives: top-dose activity, negative = inhibition, hits mostly inhibitors; note: nearly all actives have a fitted effect of over 55% in size
Target sequence (P10636 561-689 P618L limits assumed): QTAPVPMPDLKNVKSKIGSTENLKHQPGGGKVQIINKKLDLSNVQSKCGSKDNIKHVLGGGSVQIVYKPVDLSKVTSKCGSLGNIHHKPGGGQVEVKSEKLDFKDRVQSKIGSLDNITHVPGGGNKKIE
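Aggregation was driven by heparin (20 uM final) acting on recombinant tau […] bearing P301L in 100 mM sodium acetate pH 7; fibrils were detected with Thioflavin T.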
Tau fibril FP = qHTS for Inhibitors of Tau Fibril Formation, Fluorescence Polarization; Potency, µM (top dose mostly 57.7 µM), for the others: top-dose activity, negative = inhibition, most hits filed as inhibitors; AID 1468, 2008; K18 P301L tau heparin fibrillization, Alexa594 FP, 6 h; 0.39% of 280,000 active; note: nearly all actives have a fitted effect of over 55% in size
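Human K18 P301L fragment (15 uM unlabeled plus 0.24 uM Alexa 594-labeled) in 100 mM sodium acetate pH 7 with compound, aggregation induced by 20 uM heparin for 6 hr at 37 C. ThT (30 uM) added for 1 hr, then Alexa 594 FP read.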
Sfp inh = qHTS Assay for Inhibitors of Bacillus subtilis Sfp phosphopantetheinyl transferase (PPTase) | 4'-phosphopantetheinyl transferase ffp (Bacillus subtilis), Q9F4F7 | Biochemical Sfp PPTase activity, qHTS | Potency, µM, for inactives: largest response in the series, negative = inhibition, hits mostly inhibitors | 3.5% of 310,000 active | AID 1490, 2009;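 note: the enzyme is Sfp with the accession as filed and its product quenches rhodamine fluorescence; 0% = enzyme reaction without inhibitor and -100% = no enzyme wells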
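Fluorescence-quenching assay with 15 nM Sfp, 5 uM rhodamine-CoA and 12.5 uM BHQ-2-labelled ybbR peptide in pH 7.6 Hepes/MgCl2 buffer. Enzyme was pre-incubated with compound for 15 min at room temperature. Rate was taken from the 30-min fluorescence change (525/598 nm).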
PLK1 PBD inh = qHTS for Inhibitors of PLK1-PDB (polo-like kinase 1 - polo-box domain): Primary Screen; Potency, µM, for inactives: max response, negative = inhibition, usual class: inhibitors; AID 720504, 2013; 2.8% of 360,000 active; Plk1 PBD binding of FITC phosphopeptide, fluorescence polarization; note: series mostly up to about 57 µM; nearly all actives have a fitted effect of over 65% in size
VDR inh = Inhibitors of the vitamin D receptor (VDR): qHTS. AID 504847, 2011. Potency, µM, inactives show max response, negative = inhibition, hits mostly inhibitors. Vitamin D3 receptor (Homo sapiens), P11473. VDR-SRC2-3 peptide fluorescence polarization, 2 h. 0.93% of 400,000 active
Target sequence (P11473 whole entry, looked up): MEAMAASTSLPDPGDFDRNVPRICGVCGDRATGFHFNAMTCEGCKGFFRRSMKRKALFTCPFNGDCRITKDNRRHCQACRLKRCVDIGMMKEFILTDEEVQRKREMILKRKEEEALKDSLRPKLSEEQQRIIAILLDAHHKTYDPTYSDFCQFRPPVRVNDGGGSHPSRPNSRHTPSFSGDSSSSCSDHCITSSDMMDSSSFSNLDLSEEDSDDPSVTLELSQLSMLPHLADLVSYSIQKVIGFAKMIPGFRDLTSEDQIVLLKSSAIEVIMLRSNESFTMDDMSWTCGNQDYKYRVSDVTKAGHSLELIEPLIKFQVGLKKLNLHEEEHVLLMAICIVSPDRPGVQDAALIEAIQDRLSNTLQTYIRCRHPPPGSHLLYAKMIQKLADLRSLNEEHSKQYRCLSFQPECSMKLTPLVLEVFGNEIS
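Signal is fluorescence polarization, reporting how far test compounds block the interaction of VDR with the SRC2-3 coregulator peptide after a 2 h room-temperature incubation.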
Starred values were filed as active, the others as inactive; u = inconclusive; x = no result shown; [ ] = remark or other dose. Calls come from the whole dose curve; as a rule, active = well fitted curve in the direction sought with a large enough effect; inconclusive = small, poorly fitted or top-dose-only effect, or another doubt; inactive = no such curve, though single readings can be large; an effect the other way counts as inactive or inconclusive. Unless noted, % is set by controls: 0 for no effect and ±100 for the full control effect; potency is the fitted concentration of half-maximal effect.

SMILES	Tau fluor counter	Tau ThT inhib	Tau fibril FP	Sfp inh	PLK1 PBD inh	VDR inh
Nc1n[nH]c(N)c1N=Nc1ccc(Cl)cc1Cl	u	3.5µM*	7%	-18%	-4%	4%
Cc1nc(NC(=O)c2ccccc2)sc1C	x	x	x	25%	-5%	3%
Cc1cc2nc3c(=O)[nH]c(=O)[nH]c3nc2c([N+](=O)[O-])c1N	u	14µM*	u	u	13µM*	-24%
CN1CCc2c(sc3c2C(=O)NC(c2ccc(-c4ccc(Cl)cc4)o2)N3)C1 (stereo not drawn)	u	3.2µM*	u	50µM*	6%	10%
N#Cc1cc2cc3c(cc2nc1N1CCCCC1)OCCO3	-15%	-8%	-10%	28µM*	-16%	-4%
CCCCOc1ccc(C(=O)N2CCNC(=O)C2)cc1	x	x	x	8%	-11%	-12%
CC(C)(C)/C(O)=C/c1nc2cc(Cl)ccc2oc1=O	-11%	-9%	-2%	u	-3%	-19%
Cn1c2c(c(=O)n(C)c1=O)C(c1ccccc1C(F)(F)F)CC(=O)N2 (stereo not drawn)	-5%	-6%	-4%	x	x	-7%
CCC(=O)NC(=S)Nc1ccccc1OC	-6%	-9%	-4%	10%	24µM*	-16%
NC(=O)c1ccc(N2CCN(c3ccccc3F)CC2)c([N+](=O)[O-])c1	-29%	16µM*	u	8%	-11%	17%
CCC12CN3CC(C)(CN(C1)C3c1ccc(O)cc1O)C2=O (stereo not drawn)	-1%	3%	4%	x	x	-9%
Cc1ccc(S(=O)(=O)N2CCN(CCC#N)CC2)cc1	-3%	2%	7%	79µM*	0%	-11%
Cn1c(=O)c2ncn(CC(=O)N/N=C/c3ccco3)c2n(C)c1=O	3%	0%	0%	11%	0%	-19%
O=C(NC1CCCCC1)c1sc(=S)n2c1[nH]c(=O)c1ccccc12	u	14µM*	12%	-77%	24µM*	u
CCCNC(=O)c1cc(C2CCCCN2C(=O)OCC(C)C)on1 (stereo not drawn)	x	x	x	x	-12%	x
Cc1cc(C)nc(OC(C(=O)O)C(OCCc2ccccc2)(c2ccc(F)cc2)c2ccc(F)cc2)n1 (stereo not drawn)	x	x	x	14%	u	u
CC(=O)N1CCN(c2ccc(Nc3ncnc4c3oc3ccccc34)cc2)CC1	u	4.5µM*	3%	-5%	-8%	-4%
COc1cccc([C@@H]2Oc3ccc(OC)cc3/C(=N/O[C@@H](C)c3cc(-c4c(C)cc(C)cc4C)no3)[C@@H]2O)c1	-12%[11.6 µM]	-5%[11.5 µM]	1%[11.6 µM]	4%	x	x
CCc1ccc(/C(C)=N\Nc2ccc([N+](=O)[O-])cc2)cc1	u	3.5µM*	-4%	-1%	2%	-4%
COc1coc(C(O)C[N+](=O)[O-])cc1=O (stereo not drawn)	-4%	u	-3%	32µM*	-7%	1%
Cn1c(-c2ccccc2)c(O)c(=O)c2ccccc21	-15%[11.6 µM]	-10%[11.5 µM]	7%[11.6 µM]	26%	x	x
CCc1ccc2[nH]c(=O)c(C(c3nnnn3CC3CCCO3)N3CCN4CCCC4C3)cc2c1 (stereo not drawn)	3%	-3%	0%	35µM*	-8%	-1%
CCOC(=O)c1cnc2c(C)c(Cl)ccc2c1Nc1ccc(N2CCOCC2)cc1	u	u	1%	x	x	-2%
CC(C)C[C@H](NC(=O)CNC(=O)[C@@H]1CCCN1C(=O)[C@H](CCCNC(=N)N)NC(=O)[C@H](CC(=O)O)NC(=O)[C@@H](NC(=O)[C@H](CC(N)=O)NC(=O)[C@@H](NC(=O)[C@H](CC(=O)O)NC(=O)CNC(=O)[C@@H](NC(=O)[C@@H](NC(=O)[C@H](C)NC(=O)[C@@H](N)CCC(N)=O)[C@@H](C)O)C(C)C)C(C)C)[C@@H](C)O)C(=O)N[C@@H](CC(C)C)C(=O)N[C@@H](CC(=O)O)C(=O)N[C@@H](CC(C)C)C(=O)N[C@@H](CCCCN)C(=O)O	x	x	x	2%	x	3%
COc1cccc(CNC(=O)CSc2ncc(S(=O)(=O)c3ccc(C)c(Cl)c3)c(=O)[nH]2)c1	5%	6%	2%	x	x	14%
SMILES	Tau fluor counter	Tau ThT inhib	Tau fibril FP	Sfp inh	PLK1 PBD inh	VDR inh
COc1ccc(CCNC(=S)NC2CCN(Cc3ccccc3)CC2)cc1	-15%	-8%	-4%	u	30µM*	23%
Cc1ccc2oc3c(c(=O)c2c1)C(c1ccc(OCC(N)=O)cc1)N(Cc1ccc2c(c1)OCO2)C3=O (stereo not drawn)	-11%	u	-1%	x	x	-4%
O=C(CSc1oc(-c2cccs2)nc1S(=O)(=O)c1ccccc1)NC1CCCCC1	u	u	-3%	40µM*	-18%	2%
CCOC(=O)N1CCC(NC(=O)c2cc3c(-c4ccc(OC)c(OC)c4)nn(C)c3s2)CC1	-12%	-7%	4%	10%	2%	-6%
CC[n+]1ccc2cc(OC)c(OC)cc2c1Cc1ccc(OC)c(OC)c1	-3%	-10%	11%	u	u	-14%
CCCCC[C@H](O)/C=C/[C@@H]1[C@@H](C/C=C\CCCC(=O)O)[C@@H](O)C[C@@H]1O	-6%	-11%	-5%	23%	x	2%
CS(=O)(=O)N1N=C(c2ccco2)CC1c1ccc(Cl)cc1Cl (stereo not drawn)	-5%	-10%	4%	40µM*	1%	5%
c1ccc(Nc2nnc(SCc3cccc4ccccc34)s2)cc1	16µM*[quencher]	-10%	-10%	-10%	-3%	5%
COc1ccc(NC(=O)NCc2ccccc2F)cc1OC	-7%	-9%	5%	25%	-2%	-8%
CN(C)S(=O)(=O)c1cccc(NC(=S)NNC(=O)c2cc3ccccc3cc2O)c1	x	x	x	x	24µM*	-3%
N[C@@H](Cn1cc(F)c(=O)[nH]c1=O)C(=O)O	-2%	-6%	7%	56µM*	x	0%
N=C1Sc2ccccc2C2=NCCCN12	-17%	7.1µM*	14µM*	x	x	x
CCC(C)N=C1Sc2nc3ccc(C)cc3cc2CN1CCOC (stereo not drawn)	-3%	u	0%	45µM*	24µM*	-27%
CC1(C)Cc2ccccc2C(COc2ccccc2)=N1	x	x	x	-10%	27µM*	-19%
Oc1ccc(-c2cn3c(n2)SCC3)cc1O	14µM*[quencher]	10µM*	u	18µM*	24µM*	-14%
COc1ccccc1CNS(=O)(=O)c1ccc(F)c(C(=O)Nc2cc(Cl)ccc2OC)c1	u	6%	-10%	x	x	18%
O=C(COc1ccc(Cl)cc1)Nc1ncc([N+](=O)[O-])s1	-12%	u	-1%	-3%	-19%	13%
NS(=O)(=O)c1ccc(S(=O)(=O)N2CCCC(c3ccccc3)C2)cc1 (stereo not drawn)	x	x	x	x	-11%	x
Fc1ccc(/C=C2\CCCC3=C2Nc2ncnn2C3c2ccc(F)cc2)cc1 (stereo not drawn)	-3%	u	-11%	u	24µM*	u
Cc1ccc(NC(=O)Nc2cccc([N+](=O)[O-])c2)cc1F	5.6µM*[quencher]	u	u	79µM*	-12%	10%
Cc1cc(C)c2cc(C#N)c(SCC(=O)NCc3ccco3)nc2c1	-1%	u	u	22µM*	-13%	7%
